Test results: PubChem BioAssay AID1835 (Johns Hopkins Ion Channel Center, 2009)
Hit rate of the full screen: of about 2,400 compounds, about 750 (31%) were called active. The list shows a part of the results. Values without a mark were called inactive.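 How the source made its calls: active means median signal gain over dofetilide-blocked control wells reaching their mean plus 3 SD, so readout 1 at least 0; inactive means the rest.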

The compounds below were run against Voltage-gated inwardly rectifying potassium channel KCNH2 (Homo sapiens) (UniProt Q12809) (assay: hERG protection against dofetilide inhibition, confirmation, cell-based, thallium flux, duplicate retest, dofetilide IC70 (AID 1835)). Settings: hERG cell line, FluxOR thallium flux, dofetilide-blocked; at 10 µM; active compounds read high.
Chain of Voltage-gated inwardly rectifying potassium channel KCNH2 (Homo sapiens) (Q12809 whole entry, looked up): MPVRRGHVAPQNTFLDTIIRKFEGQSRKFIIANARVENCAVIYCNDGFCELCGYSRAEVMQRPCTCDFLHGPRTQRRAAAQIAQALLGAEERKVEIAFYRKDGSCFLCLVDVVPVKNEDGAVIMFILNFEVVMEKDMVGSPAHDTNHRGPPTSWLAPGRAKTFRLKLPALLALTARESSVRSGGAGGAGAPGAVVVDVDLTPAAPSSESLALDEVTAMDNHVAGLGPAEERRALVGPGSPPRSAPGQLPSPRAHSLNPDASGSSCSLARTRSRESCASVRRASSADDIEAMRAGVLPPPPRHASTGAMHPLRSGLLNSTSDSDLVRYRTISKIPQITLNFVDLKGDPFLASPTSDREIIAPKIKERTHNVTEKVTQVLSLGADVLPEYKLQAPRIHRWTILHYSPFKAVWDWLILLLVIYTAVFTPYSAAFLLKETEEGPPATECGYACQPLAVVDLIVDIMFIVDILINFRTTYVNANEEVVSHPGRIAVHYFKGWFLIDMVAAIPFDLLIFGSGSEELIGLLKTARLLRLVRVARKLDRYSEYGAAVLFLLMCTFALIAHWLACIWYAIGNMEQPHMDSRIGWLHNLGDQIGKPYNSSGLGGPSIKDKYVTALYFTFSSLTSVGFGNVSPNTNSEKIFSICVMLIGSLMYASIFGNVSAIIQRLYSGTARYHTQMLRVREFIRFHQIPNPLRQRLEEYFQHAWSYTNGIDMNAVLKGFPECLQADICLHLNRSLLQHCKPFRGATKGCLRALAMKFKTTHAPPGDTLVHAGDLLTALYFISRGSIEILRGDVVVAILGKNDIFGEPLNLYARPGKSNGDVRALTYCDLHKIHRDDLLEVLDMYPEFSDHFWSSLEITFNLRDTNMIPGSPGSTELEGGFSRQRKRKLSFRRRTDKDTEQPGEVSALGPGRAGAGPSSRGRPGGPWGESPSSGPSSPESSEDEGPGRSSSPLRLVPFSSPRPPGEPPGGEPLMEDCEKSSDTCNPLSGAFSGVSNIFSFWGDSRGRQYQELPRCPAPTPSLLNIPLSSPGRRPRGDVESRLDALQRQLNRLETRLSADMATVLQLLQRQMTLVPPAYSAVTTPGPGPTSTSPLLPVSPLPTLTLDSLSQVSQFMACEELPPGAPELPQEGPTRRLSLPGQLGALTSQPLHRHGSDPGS
COc1cccc(C(=O)NC(=S)Nn2cnnc2)c1OC was tested, and the activity increase over dofetilide control, less the hit threshold was -14%.
Compound Nn1c(SCC(=O)Nc2ccc(F)cc2)nnc1C1CCCCC1 has an activity increase over dofetilide control, less the hit threshold of -24%.
In the case of Cc1csc(NC(=O)C2C3C=CC(C3)C2C(=O)O)n1 (stereo not given), the activity increase over dofetilide control, less the hit threshold is reported as -19%.
CSc1nc(=S)cc(C)[nH]1 was tested, and the activity increase over dofetilide control, less the hit threshold was 5% (active).
For Cc1cc(Cl)ccc1OC(C)C(=O)NCCc1ccc2c(c1)OCCO2 (stereo not given), the activity increase over dofetilide control, less the hit threshold was -16%.
In the case of O=[N+]([O-])c1ccc(CSc2nnc(SCc3ccc(Cl)cc3)s2)cc1, the activity increase over dofetilide control, less the hit threshold is reported as 0%.
For CCOc1ccc2nc(/N=C/c3c(C)[nH]n(-c4ccc(C)cc4)c3=O)sc2c1, the activity increase over dofetilide control, less the hit threshold was 38% (active).
In the case of Cc1c(C(=O)NN2CCN(C)CC2)cccc1[N+](=O)[O-], the activity increase over dofetilide control, less the hit threshold is reported as -16%.
Work on CCN(Cc1ccc(OC)c(F)c1)C(=O)C1CCCO1 (stereo not given) yielded an activity increase over dofetilide control, less the hit threshold of -3%.
Work on O=C(Nc1ccc(Cl)cc1Cl)c1n[nH]c(Cn2cncn2)n1 yielded an activity increase over dofetilide control, less the hit threshold of -1%.
COc1cc(C2C(C#N)=C(N)Oc3c2ccc2ccccc32)ccc1OCC(=O)Nc1ccc(C)cc1 (stereo not given) gave an activity increase over dofetilide control, less the hit threshold of -19%.
COC(=O)CCn1[nH]c(=O)c2ccccc2c1=O gave an activity increase over dofetilide control, less the hit threshold of -2%.
In the case of Cc1ccc(/C(O)=C/C(=O)C(=O)NC23CC4CC(CC(C4)C2)C3)cc1, the activity increase over dofetilide control, less the hit threshold is reported as 10% (active).
CC1=CCC[C@@H]2[C@@](C)(CC/C(C)=C/C(=O)O)[C@H](C)CC[C@@]12C was tested, and the activity increase over dofetilide control, less the hit threshold was 84% (active).
For C=CCNC(=S)Nc1sc2c(c1C(=O)OCC)CC(C(C)C)OC2 (stereo not given), the activity increase over dofetilide control, less the hit threshold was -4%.
Work on COc1ccc(NC(=S)NC(NC(=O)c2cccc3ccccc23)C(Cl)(Cl)Cl)c([N+](=O)[O-])c1 (stereo not given) yielded an activity increase over dofetilide control, less the hit threshold of -23%.
For CSc1nc2c(c(=O)[nH]1)C(c1ccc(Cl)cc1)CC(=O)N2 (stereo not given), the activity increase over dofetilide control, less the hit threshold was 113% (active).
With COc1cccc(N2CC(C(=O)Nc3nnc(SCC(=O)NCC4CCCO4)s3)CC2=O)c1 (stereo not given) the activity increase over dofetilide control, less the hit threshold was -4%.
In the case of CCOC(=O)c1sc2ncnc(NCc3ccco3)c2c1C, the activity increase over dofetilide control, less the hit threshold is reported as 34% (active).
In the case of Cc1cc2c(cc(C(=O)OC(C(=O)NCc3ccco3)C(C)C)n2C)o1 (stereo not given), the activity increase over dofetilide control, less the hit threshold is reported as 2% (active).
O=C(NC(=S)Nc1ccccc1Cl)c1ccco1 was tested, and the activity increase over dofetilide control, less the hit threshold was 18% (active).
Work on O=S(=O)(c1ccc(F)c(F)c1)N1CCN(c2ncccn2)CC1 yielded an activity increase over dofetilide control, less the hit threshold of -9%.
With CCOC(=O)c1sc(=S)n2c1[nH]c(=O)c1ccc(C(=O)OC)cc12 the activity increase over dofetilide control, less the hit threshold was 51% (active).
O=C(COC(=O)c1cnccn1)c1ccc(Cl)cc1 was tested, and the activity increase over dofetilide control, less the hit threshold was -9%.
Compound O=C(/C=C/c1ccccc1)Nc1ccc(C(=O)N2CCCCC2)cc1 has an activity increase over dofetilide control, less the hit threshold of -14%.
O=C(CCCOc1ccc(Cl)cc1Cl)Nc1ccccc1C(=O)O was tested, and the activity increase over dofetilide control, less the hit threshold was 3% (active).
Compound CCOCCCn1c(=S)[nH]c2cc(C(=O)NCCOC)ccc2c1=O has an activity increase over dofetilide control, less the hit threshold of -13%.
C/C(=N\NC(=O)c1cc2ccccc2cc1O)c1ccccn1 was tested, and the activity increase over dofetilide control, less the hit threshold was -10%.
For Cc1ccc(C)c(NC(=S)NNC(=O)c2csc3c2CCC(C)C3)c1 (stereo not given), the activity increase over dofetilide control, less the hit threshold was 9% (active).
Compound Cc1ccccc1C(=O)NNC(=O)c1cccc([N+](=O)[O-])c1 has an activity increase over dofetilide control, less the hit threshold of -31%.
With O=C(NCC1CCCO1)c1ccc2c(=O)n(Cc3ccco3)c(SCC(=O)N3CCCC3)nc2c1 (stereo not given) the activity increase over dofetilide control, less the hit threshold was 0%.
In the case of CC(C)COc1ccc(-c2nn(-c3ccccc3)cc2C(=O)Nc2nccs2)cc1, the activity increase over dofetilide control, less the hit threshold is reported as 20% (active).
Work on Cc1cc(C)n(-c2nc(NCCCN(C)C)c3c4c(sc3n2)CCCC4)n1 yielded an activity increase over dofetilide control, less the hit threshold of -10%.
CN(C)c1ccc(C(CNS(=O)(=O)c2ccc([N+](=O)[O-])cc2)N2CCCC2)cc1 (stereo not given) gave an activity increase over dofetilide control, less the hit threshold of -24%.
In the case of CCOC(=O)Cc1csc(NC(=S)NC(=O)C(C)(C)C)n1, the activity increase over dofetilide control, less the hit threshold is reported as 2% (active).
COc1ccc(C(=O)CNc2ccccc2C#N)cc1 was tested, and the activity increase over dofetilide control, less the hit threshold was -11%.
For O=C(CSc1nc2cc(Cl)ccc2s1)c1cc2ccccc2o1, the activity increase over dofetilide control, less the hit threshold was 2% (active).
Compound O=C1OC(/C=C/c2ccccc2)=NC/1=C/c1ccco1 has an activity increase over dofetilide control, less the hit threshold of -15%.
Compound CCOC(=O)C(=CNc1cc(C)ccc1[N+](=O)[O-])C(=O)OCC has an activity increase over dofetilide control, less the hit threshold of -17%.
CC(C)C(=O)Nc1cccc(C(=O)Nc2ccccc2C(=O)O)c1 gave an activity increase over dofetilide control, less the hit threshold of -7%.
Compound Nc1cc(=O)[nH]c(SCC(=O)N2CCCCC2)n1 has an activity increase over dofetilide control, less the hit threshold of -10%.
COC(=O)c1ccc(NC(=S)NC(=O)c2cc(-c3ccccc3)nc3ccccc23)cc1 was tested, and the activity increase over dofetilide control, less the hit threshold was 11% (active).
For Cc1ccc(NC(=O)COc2cccnc2[N+](=O)[O-])cc1S(=O)(=O)N1CCOCC1, the activity increase over dofetilide control, less the hit threshold was -24%.
Cc1sc2ncnc(SCC(=O)NC(=O)c3cccn3C)c2c1C was tested, and the activity increase over dofetilide control, less the hit threshold was 2% (active).
Work on Fc1ccc2c(c1)C(c1ccncc1)=NNC(c1cccnc1)=N2 yielded an activity increase over dofetilide control, less the hit threshold of -13%.
COc1ccc(N2CCN(C(=O)c3ccc(-c4ccccc4)cc3)CC2)cc1 gave an activity increase over dofetilide control, less the hit threshold of -18%.
For O=C(Nc1nc2c(F)cc(F)cc2s1)C1COc2ccccc2O1 (stereo not given), the activity increase over dofetilide control, less the hit threshold was -6%.
For CCC(C)n1c(=S)[nH]c2ccccc2c1=O (stereo not given), the activity increase over dofetilide control, less the hit threshold was 14% (active).
For O=C(COc1ccc2ccccc2c1)NNC(=O)C(=O)Nc1ccccc1, the activity increase over dofetilide control, less the hit threshold was 55% (active).
Compound CSc1nc(-c2ccco2)cc(C(F)(F)F)c1C#N has an activity increase over dofetilide control, less the hit threshold of -17%.
In the case of Cn1c(NNC(=O)C(c2ccccc2)c2ccccc2)cc(=O)n(C)c1=O, the activity increase over dofetilide control, less the hit threshold is reported as 7% (active).
Cc1ccc(N/C=C/C(=O)c2cccs2)cc1 was tested, and the activity increase over dofetilide control, less the hit threshold was -15%.
In the case of O=C(CSc1cccc2cccnc12)N/N=C/c1cccnc1, the activity increase over dofetilide control, less the hit threshold is reported as -19%.
Compound CC(=O)c1c(N2CCCC2)[nH]c(-c2ccccc2)nc1=S has an activity increase over dofetilide control, less the hit threshold of -1%.
Work on CC(NC(=O)CCCn1cc([N+](=O)[O-])cn1)c1ccccc1 (stereo not given) yielded an activity increase over dofetilide control, less the hit threshold of -14%.
Cc1ccc(CN2CCN(/N=C/c3ccc(O)c(O)c3)CC2)cc1 was tested, and the activity increase over dofetilide control, less the hit threshold was 7% (active).
CN1CCN(c2ccc(NC(=O)c3ccc(Br)o3)cc2)CC1 showed an activity increase over dofetilide control, less the hit threshold of -2%.
Work on CC(C)CN1C(=O)/C(=C/c2ccco2)NC1=S yielded an activity increase over dofetilide control, less the hit threshold of -26%.
Work on Cc1ccc(CNC(=O)c2ccc(CNc3c(N4CCCC4)c(=O)c3=O)cc2)cc1 yielded an activity increase over dofetilide control, less the hit threshold of -7%.
For CC(C)c1cccc(C(C)C)c1NC(=O)COC(=O)[C@H](C)NC(N)=O, the activity increase over dofetilide control, less the hit threshold was -11%.
With Cc1ccccc1C(=O)Nc1nc(=S)ss1 the activity increase over dofetilide control, less the hit threshold was 39% (active).
With Cc1ccc2nc(NC(=S)NC(=O)c3cccs3)sc2c1 the activity increase over dofetilide control, less the hit threshold was 10% (active).
CCOc1ccc2nc(/N=C/c3nc(-c4ccccc4)oc3O)sc2c1 was tested, and the activity increase over dofetilide control, less the hit threshold was 4% (active).
Work on CN(C)c1ccc(N=Nc2ccc(C(=O)O)cc2)cc1 yielded an activity increase over dofetilide control, less the hit threshold of -4%.
C=CCn1c(SCC(N)=O)nc2scc(-c3ccc(C)o3)c2c1=O showed an activity increase over dofetilide control, less the hit threshold of -19%.
